Screens (PubChem BioAssay)
The list is not random: actives were taken first. Their share in the collection is about 9%.
PLK1 PBD inh = blocks phosphopeptide binding to human PLK1 polo-box domain. P53350. Plk1 PBD binding of FITC phosphopeptide, fluorescence polarization. Potency, µM, actives largely listed as inhibitors. 360,000 compounds, 2.8% hits. AID 720504; further: series mostly up to about 57 µM; nearly all actives have a fitted effect of over 65% in size
BAZ2B block = blocks human BAZ2B. Q9UIF8. AlphaScreen BAZ2B-H3K14Ac peptide displacement. Potency, µM (doses to about 114 µM), most hits filed as inhibitors. 360,000 compounds, 4.4% hits. AID 504333; further: nearly all actives have a fitted effect of over 60% in size
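Protein-peptide AlphaScreen: BAZ2B 50 nM, b-H3K14Ac 50 nM, 1x PBS pH 7.4 + 0.01% Tween-20. Preincubation 30 min RT; cpd 30 min RT (top 110 uM); beads 20 min RT, light-protected.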
HP1b binding inh = inhibitors of HP1-beta chromodomain binding to methylated histone tails. P83916. AlphaScreen HP1-beta / biotin-H3K9me3 peptide binding. Potency, µM (highest dose often 114 µM), usual class: inhibitors. 390,000 compounds, 0.56% hits. AID 540317; further: nearly all actives have a fitted effect of over 70% in size
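HP1-beta protein (50 nM final) preincubated 30 min at room temperature with biotinylated H3(1-18)K9me3 peptide (50 nM) in PBS pH 7.4, 0.01% Tween-20, then compound added for 30 min. AlphaScreen streptavidin donor/nickel chelate acceptor beads (10 ug/mL final), 30 min dark, luminescence read.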
12-LOX inh = inhibitors of human 12S-lipoxygenase ALOX12; purified 12hLO, xylenol orange hydroperoxide absorbance; Potency, µM (top dose mostly 108 µM), most hits filed as inhibitors; 580,000 compounds, 1.1% hits
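Purified human 12hLO (150 nM final) in 25 mM Hepes, 0.01% Triton X-100, pH 7.0 was preincubated 15 min at room temperature with compound. Then 40 uM arachidonic acid was added, 30 min. Hydroperoxide was read by Fe-XO absorbance ratio 573/405 nm.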
G9a inh = blocks human histone lysine methyltransferase G9a. AID 504332. 350,000 compounds, 8.8% hits. G9a H3K9 monomethylation, AlphaScreen, 2 h. Potency, µM (top dose mostly 102 µM), hits mostly inhibitors; further: nearly all actives have a fitted effect of over 75% in size
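Using a bead-based AlphaScreen, monomethylated H3K9 product from 2 h room-temperature reactions (G9a 20 nM, peptide 500 nM, SAM 20 uM) was detected with 0.5 ug/mL rabbit anti-H3K9me1 antibody.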
JMJD2A Tudor = blocks the human JMJD2A Tudor domain | O75164 | Potency, µM (highest dose often 114 µM), actives largely listed as inhibitors | 390,000 compounds, 4.4% hits | AlphaScreen JMJD2A-Tudor / H3K4me3 peptide binding; further: nearly all actives have a fitted effect of over 50% in size
Large screens that a line does not name were inactive. The call rests on the fitted dose curve; in most records, active means well fitted curve in the direction sought with a large enough effect; inconclusive means small, poorly fitted or top-dose-only effect, or another doubt; inactive means no such curve, though single readings can be large; an effect the other way counts as inactive or inconclusive.

Cc1nn(C)c(C)c1NS(=O)(=O)c1ccc(Cl)s1	none (no result: BAZ2B block, G9a inh)
CCN(CC)C(=O)Cn1cnc2c1c(=O)n(C)c(=O)n2C	12-LOX inh inconclusive, G9a inh 56.2µM
COC(=O)c1ccc(C2C(C(=O)c3ccc(C)o3)=C(O)C(=O)N2c2cc(C)on2)cc1 (configuration not stated)	12-LOX inh inconclusive, G9a inh 50.1µM
O=C(Nc1cccc(C(F)(F)F)c1)Nc1ccc2[nH]c(=O)[nH]c2c1	none
O=C(CSc1ccccc1F)NCC(c1cccs1)N1CCOCC1 (configuration not stated)	PLK1 PBD inh inconclusive (no result: BAZ2B block, G9a inh)
Cc1nn(-c2ccccc2)c2c1C(c1ccc([N+](=O)[O-])cc1)C(C#N)=C(N)O2 (configuration not stated)	PLK1 PBD inh inconclusive, BAZ2B block inconclusive, G9a inh 50µM
CCOCCCNC(=O)c1ccc2c(=O)n(CCCOCC)c(=S)[nH]c2c1	G9a inh 10µM
COc1cc(-c2cn[nH]c2N)cc(OC)c1OC	JMJD2A Tudor inconclusive
CCn1c(-c2ccc(-c3ccccc3)cc2)c[nH]c1=S	12-LOX inh inconclusive, G9a inh inconclusive
CN(Cc1c(F)cccc1Cl)C(=O)CCc1c[nH]c2ccccc12	BAZ2B block 71µM, G9a inh inconclusive, JMJD2A Tudor inconclusive
Fc1ccccc1Nc1nc(-c2ccncc2)nc2ccccc12	BAZ2B block inconclusive
COc1cc(NC(=O)c2cnc(N)s2)cc(C(=O)Nc2cccc(C(F)(F)F)c2)c1	BAZ2B block 20µM, G9a inh inconclusive, JMJD2A Tudor 32µM
COC/C=C/C1=CC2=CC(=O)C(C)(OC(=O)c3cnc4ccccc4n3)C(=O)C2=CN1c1ccc(CO)cc1 (configuration not stated)	BAZ2B block 10µM (no result: PLK1 PBD inh, HP1b binding inh, 12-LOX inh, G9a inh, JMJD2A Tudor)
COCCCN(C(=S)NC(=O)c1ccc(C(C)(C)C)cc1)c1c(N)n(Cc2ccccc2)c(=O)[nH]c1=O	none
CC(C)CC(=O)N1CCN(Cc2ccc(Cl)cc2)CC1	BAZ2B block inconclusive, HP1b binding inh inconclusive, 12-LOX inh inconclusive, JMJD2A Tudor 10µM (no result: G9a inh)
CCOc1ccc(OCC)c(NC(=O)CN2CCN(CC(=O)NC(C)C)CC2)c1	BAZ2B block inconclusive, HP1b binding inh inconclusive, 12-LOX inh inconclusive, JMJD2A Tudor 28µM (no result: G9a inh)
CCOC(=O)Cn1c(S(=O)(=O)Cc2ccccc2)nc2ccccc21	12-LOX inh inconclusive, G9a inh 39.8µM
Cc1[nH]n(S(=O)(=O)c2ccccc2)c(=O)c1N=Nc1cccc(Cl)c1	12-LOX inh inconclusive (no result: G9a inh)
Cc1nc(SC(C)C(=O)Nc2ccccc2)n(CC(C)C)c1C (configuration not stated)	none (no result: PLK1 PBD inh, BAZ2B block, HP1b binding inh, G9a inh, JMJD2A Tudor)
O=S(=O)(Cc1ccccc1)N(O)c1ccccc1	PLK1 PBD inh inconclusive, BAZ2B block inconclusive, G9a inh 20µM
CN(C)CCNC(=O)c1[nH]c(C(F)(F)F)nc1-c1ccccc1	none (no result: BAZ2B block, HP1b binding inh, G9a inh, JMJD2A Tudor)
Cc1cccc(OCc2nc(C)c(C(=O)Nc3cc(C)ccc3C)s2)c1	none (no result: PLK1 PBD inh, BAZ2B block, HP1b binding inh, G9a inh, JMJD2A Tudor)
C#Cc1ccc(CN2CCC(N3CCC(C(=O)NCc4ccccn4)CC3)CC2)cc1	none (no result: G9a inh)
COC(=O)c1ccc(C(=O)Nc2ccc(C(C)C)cc2N)cc1	PLK1 PBD inh 30µM
CCN(CC(=O)NCc1ccc(F)cc1)C(=O)/C=C/c1cccs1	PLK1 PBD inh 26.7µM
COc1cccc(CN2CCC(C(=O)N3CCN(c4ccccc4F)CC3)CC2)c1	HP1b binding inh inconclusive, G9a inh 10µM, JMJD2A Tudor 8.91µM
O=C(NC1CC1)C1CCN(c2ccc(S(=O)(=O)N3CCOCC3)cc2)CC1	none
CN(C)S(=O)(=O)c1cccc(NC(=O)CN2C(=O)NC(Cc3ccccc3)C2=O)c1 (configuration not stated)	none
N=C(N)N=Nc1c(O)[nH]c2ccc(Br)cc12	BAZ2B block inconclusive, G9a inh inconclusive
N#Cc1ccccc1-c1ccc2ncnc(NCc3cccs3)c2c1	12-LOX inh 13µM (no result: PLK1 PBD inh, BAZ2B block, HP1b binding inh, JMJD2A Tudor)
CCN(CC)S(=O)(=O)c1cccc(C(=O)N/N=C/c2ccccc2OCC(=O)O)c1	BAZ2B block 50µM, 12-LOX inh inconclusive, G9a inh 22µM, JMJD2A Tudor inconclusive
O=c1oc2ccccc2c(Nc2ccccc2O)c1[N+](=O)[O-]	none
COc1ccc(CCNC(=O)CNC(=O)N2CC(=O)Nc3ccccc32)cc1	none (no result: BAZ2B block, HP1b binding inh, G9a inh, JMJD2A Tudor)
COc1cccc(/C=N/NC(=O)C(=O)NCc2cccnc2)c1O	BAZ2B block 20µM, JMJD2A Tudor inconclusive
COc1ccccc1CNCc1cccc(Oc2ccccc2)c1	BAZ2B block 25µM, G9a inh 8.9µM, JMJD2A Tudor 40µM
CN(C)CCOC(=O)c1ccc2[nH]c3c(c2c1)CSCC3	PLK1 PBD inh 30µM, HP1b binding inh inconclusive, 12-LOX inh inconclusive, G9a inh 28µM
CC(=O)Nc1c2c(nn1-c1ccccc1C)CS(=O)C2 (configuration not stated)	none
COc1ccccc1C(=O)NC(=S)/C=C1/N(C)c2ccccc2C1(C)C	BAZ2B block 11.2µM, 12-LOX inh 28.2µM, G9a inh 10µM, JMJD2A Tudor 15.8µM
Cc1ccc(NC(=O)C(OC(=O)c2cc(C)oc2C)c2ccccc2)cc1 (configuration not stated)	G9a inh 79µM
CCOC(=O)C1CCN(Cc2cccc(OCc3ccccc3)c2)CC1	HP1b binding inh inconclusive, G9a inh inconclusive, JMJD2A Tudor 8.91µM
CC(C)c1nnc(NC(=O)c2cnccn2)s1	BAZ2B block 39.8µM, G9a inh inconclusive, JMJD2A Tudor 1.12µM
COc1ccccc1N1CCN(C2CC(=O)N(c3ccccc3)C2=O)CC1 (configuration not stated)	G9a inh inconclusive
COCCN=c1scc(-c2ccco2)n1/N=C/c1ccc(O)c(O)c1O	PLK1 PBD inh 6.7µM, BAZ2B block 7.9µM, HP1b binding inh 7.9µM, 12-LOX inh inconclusive, G9a inh 10µM, JMJD2A Tudor 32µM
Cc1nc2ccccc2c(=O)n1/N=C/c1ccccc1	none
Cc1cc(C)cc(NC(=O)N(C)CC2CCOC2)c1 (configuration not stated)	none (no result: PLK1 PBD inh, BAZ2B block, HP1b binding inh, G9a inh, JMJD2A Tudor)
CCOc1cccc(C(=O)NC(=S)Nc2ccc(N3CCN(CC)CC3)cc2)c1	BAZ2B block 35µM, HP1b binding inh inconclusive, 12-LOX inh inconclusive, G9a inh 14µM, JMJD2A Tudor 56µM
CCOc1ccccc1NC(=O)c1csc(C)c1C	12-LOX inh inconclusive, G9a inh 35µM
CCSc1nnc2ccc(-c3ccc(OC)c(OC)c3)nn12	PLK1 PBD inh 21µM, JMJD2A Tudor inconclusive
CC(C)(C)c1ccc(C2C3=C(CCCC3=O)NC3=C2C(=O)c2ccccc23)cc1 (configuration not stated)	BAZ2B block inconclusive, 12-LOX inh inconclusive, G9a inh 40µM, JMJD2A Tudor 25µM
